Measurements published in publication PMC5540273 (PLoS ONE, 2017).

How the values were obtained:
Conditions in all cases: concentration: 1 μM,replicates: in singlicate; n = 1
AAK1 = system: AAK1
ABL1-nonphosphorylated = system: ABL1-nonphosphorylated
ABL1-phosphorylated = system: ABL1-phosphorylated
ABL2 = system: ABL2
ACVR1B = system: ACVR1B
ACVR1 = system: ACVR1
ACVR2A = system: ACVR2A
ACVR2B = system: ACVR2B
ACVRL1 = system: ACVRL1
ADCK3 = system: T1, ADCK3
T1 construct: gene CABC1

ADCK4 = system: ADCK4
AKT1 = system: AKT1
AKT2 = system: AKT2
AKT3 = system: AKT3
ALK = system: ALK
AMPK-alpha1 = system: T2, AMPK-alpha1
T2 construct: gene PRKAA1

AMPK-alpha2 = system: T3, AMPK-alpha2
T3 construct: gene PRKAA2

ANKK1 = system: ANKK1
ARK5 = system: T4, ARK5
T4 construct: gene NUAK1

ASK1 = system: T5, ASK1
T5 construct: gene MAP3K5
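Further: KINOMEscan kinase panel screen.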

Compound	%Inh (AAK1)	%Inh (ABL1-nonphosphorylated)	%Inh (ABL1-phosphorylated)	%Inh (ABL2)	%Inh (ACVR1B)	%Inh (ACVR1)	%Inh (ACVR2A)	%Inh (ACVR2B)	%Inh (ACVRL1)	%Inh (ADCK3)	%Inh (ADCK4)	%Inh (AKT1)	%Inh (AKT2)	%Inh (AKT3)	%Inh (ALK)	%Inh (AMPK-alpha1)	%Inh (AMPK-alpha2)	%Inh (ANKK1)	%Inh (ARK5)	%Inh (ASK1)
CS(=O)(=O)Nc1ccc(-c2ccnc3[nH]ccc23)cc1 [GSK993273]	79%	0%	1%	16%	0%	3%	0%	0%	0%	12%	22%	0%	21%	0%	18%	94.4%	0%	27%	0%	44%
CCCC(=O)Nc1n[nH]c2ncccc12 [SB-601436]	0%	24%	0%	0%	0%	5%	0%	0%	0%	0%	0%	0%	0%	2%	0%	0%	0%	13%	0%	0%
Cc1ccn2nc(-c3ccc(F)cc3)c(-c3ccncc3)c2c1.Cl [GW457859]	0%	0%	0%	0%	0%	9%	0%	32%	0%	17%	59%	0%	0%	0%	1%	5%	0%	5%	5%	0%
CS(=O)c1ccc(-c2coc3ccc(-c4n[nH]c(=O)o4)cc23)cc1 (centres unmarked)	21%	35%	3%	0%	14%	0%	8%	19%	0%	0%	12%	0%	0%	26%	13%	100%	5%	36%	10%	0%
CC(C)S(=O)(=O)N1CCN(Cc2ccc3c(c2)nc(NC(=O)c2ccsc2)n3C[C@H](O)c2ccccc2)CC1 [GW635815]	38%	0%	2%	22%	15%	0%	0%	0%	0%	0%	27%	0%	16%	0%	68%	0%	2%	19%	60%	17%
O=C(NCC1CC1)c1ccc(-c2cc(C(=O)NC3CC3)ccc2F)cc1 [GW810445]	0%	0%	10%	3%	0%	0%	0%	6%	0%	0%	23%	24%	0%	0%	10%	0%	0%	0%	0%	19%
COC(=O)Nc1nc2cc(Oc3ccc(NC(=O)Nc4cc(C(F)(F)F)ccc4Cl)cc3)ccc2[nH]1.Cl [GW697465]	0%	97%	32%	89%	0%	0%	0%	0%	0%	82%	48%	0%	0%	0%	30%	0%	0%	0%	0%	11%
COC(=O)c1cccc(NC(=O)NC2CCN(c3ccnc(Nc4cc(OC)c(OC)c(OC)c4)n3)C2)c1 (centres unmarked) [GSK1379767]	68%	0%	0%	1%	0%	33%	35%	6%	0%	21%	60%	0%	0%	0%	50%	16%	9%	20%	10%	0%
Cn1ccc2ncnc(Oc3ccc(NC(=O)Nc4cc(C(C)(C)C)on4)c(Cl)c3)c21	18%	94.8%	51%	46%	15%	0%	12%	12%	0%	0%	19%	18%	0%	0%	38%	0%	21%	10%	4%	11%
Cc1n[nH]c2cc(Nc3ccnc(Nc4cccc(CN5CCOCC5)c4)n3)ccc12 [GW682569]	71%	22%	26%	23%	36%	85%	0%	39%	17%	19%	97.1%	0%	0%	0%	16%	0%	0%	17%	0%	0%
Cc1cccc2c(-c3ccncc3)c(-c3ccc(F)cc3)nn12.Cl [GW461487]	14%	0%	0%	5%	18%	9%	0%	11%	0%	18%	28%	0%	2%	0%	7%	17%	0%	24%	11%	1%
Cc1ccc(Nc2ccnc(Nc3ccc4c(c3)CS(=O)(=O)C4)n2)cc1O.Cl [GW579362]	80%	99.3%	99.8%	99.3%	84%	99.5%	72%	95.6%	85%	8%	100%	0%	0%	0%	51%	10%	17%	44%	25%	0%
COc1ccc(Nc2nccc(N3CCC(NC(=O)c4cccc(C#N)c4)C3)n2)cc1 (centres unmarked) [GSK1379730]	0%	0%	0%	9%	4%	24%	0%	0%	0%	0%	9%	0%	0%	0%	28%	0%	0%	0%	0%	0%
CN(c1ccc2c(c1)nc(NCc1ccc(F)cc1)n2C)c1ccnc(Nc2ccc(CS(C)(=O)=O)cc2)n1.Cl [GW813244]	30%	97.2%	79%	75%	3%	17%	0%	0%	0%	0%	21%	8%	0%	1%	0%	11%	5%	0%	4%	37%
CCn1c(-c2nonc2N)nc2cncc(CNC3CCNCC3)c21.Cl [SB-747651]	39%	5%	5%	13%	0%	8%	0%	0%	0%	1%	11%	72%	51%	66%	63%	6%	0%	22%	9%	9%
Cc1ccc(CC(=O)N2CCc3cc(-c4cn(C)c5ncnc(N)c45)ccc32)cc1 [GSK2634758]	33%	42%	5%	24%	20%	0%	0%	0%	0%	6%	9%	0%	1%	30%	0%	0%	29%	23%	37%	3%
